We go through eleven compounds from ChEMBL document CHEMBL3988442, “University of Dundee, Small-Polar-MMV Screening Library” (2021).

Common to all, as to design: scale not given: direction of the effect not stated beside the values
Assay [1] addresses Protein translocase subunit SecA (Escherichia coli (strain K12)) (UniProt P10408). In words: Assay to Identify E. coli SecA ATPase Inhibitors. The note with it: 30 µM. It counts as functional.
Assay [2] concerns the target T1, Ubiquitin-activating enzyme e1, putative (Leishmania donovani (strain BPK282A1)) (UniProt E9BSI1).
T1 sequence (whole entry): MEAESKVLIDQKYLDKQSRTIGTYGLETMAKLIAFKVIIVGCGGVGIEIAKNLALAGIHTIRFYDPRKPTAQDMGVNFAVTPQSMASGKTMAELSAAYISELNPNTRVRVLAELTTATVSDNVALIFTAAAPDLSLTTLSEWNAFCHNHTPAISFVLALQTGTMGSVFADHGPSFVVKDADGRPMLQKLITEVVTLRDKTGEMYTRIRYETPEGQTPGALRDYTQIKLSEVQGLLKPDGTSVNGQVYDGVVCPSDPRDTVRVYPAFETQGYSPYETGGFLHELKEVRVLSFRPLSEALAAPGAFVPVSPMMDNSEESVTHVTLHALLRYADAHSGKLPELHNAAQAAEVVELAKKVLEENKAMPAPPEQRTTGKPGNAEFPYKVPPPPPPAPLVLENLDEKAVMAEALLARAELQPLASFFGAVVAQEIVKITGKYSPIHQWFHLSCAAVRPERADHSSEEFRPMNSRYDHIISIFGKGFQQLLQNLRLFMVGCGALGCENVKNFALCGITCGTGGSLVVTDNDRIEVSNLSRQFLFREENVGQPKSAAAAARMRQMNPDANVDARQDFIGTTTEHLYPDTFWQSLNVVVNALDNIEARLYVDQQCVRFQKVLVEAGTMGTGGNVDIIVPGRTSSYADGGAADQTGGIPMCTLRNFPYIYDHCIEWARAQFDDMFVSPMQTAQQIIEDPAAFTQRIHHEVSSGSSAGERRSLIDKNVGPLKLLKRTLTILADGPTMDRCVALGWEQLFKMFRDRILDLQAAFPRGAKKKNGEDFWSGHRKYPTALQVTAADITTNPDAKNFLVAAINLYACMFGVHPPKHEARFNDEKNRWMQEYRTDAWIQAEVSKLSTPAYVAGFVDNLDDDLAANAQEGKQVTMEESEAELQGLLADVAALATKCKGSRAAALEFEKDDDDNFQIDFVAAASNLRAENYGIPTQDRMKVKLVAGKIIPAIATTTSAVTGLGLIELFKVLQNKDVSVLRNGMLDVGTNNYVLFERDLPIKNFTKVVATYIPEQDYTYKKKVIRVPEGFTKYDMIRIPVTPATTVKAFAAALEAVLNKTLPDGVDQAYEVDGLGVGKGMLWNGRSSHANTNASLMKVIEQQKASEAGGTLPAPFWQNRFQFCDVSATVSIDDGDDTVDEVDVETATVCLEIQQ
Kind of assay: Leishmania donovani Ubiquitin Activating Enzyme (LdE1). It counts as functional. Particulars: 30 µM.

Assay [3] concerns the target AMP-activated protein kinase, AMPK (Homo sapiens) (UniProt P54646+O43741+P54619+Q9UGJ0+Q9Y478+Q13131+Q9UGI9). In words: AMP-dependent Kinase enzyme assay. An in vitro enzyme assay that detects ADP turnover that is directly proportional to AMPK activity. This uses naive AMPK that is activated during the assay with MK-8722. It counts as functional. Particulars: 30 µM.

Assay [4] has as its target Sialic acid-binding Ig-like lectin 9 (Homo sapiens) (UniProt Q9Y336). In words: Hs-Siglec9 ALPHAscreen SOP 20170721. Particulars: 10 µM.
The test system of another assay is Trypanosoma cruzi. In words: Trypanosoma cruzi phosphomannomutase and mannose-1-phosphate guanylyltransferase assay. It counts as functional. The note with it: 10 µM.
In assay [5] the target is T2, Arginase-2, mitochondrial (Homo sapiens) (UniProt P78540).
T2 sequence (whole entry): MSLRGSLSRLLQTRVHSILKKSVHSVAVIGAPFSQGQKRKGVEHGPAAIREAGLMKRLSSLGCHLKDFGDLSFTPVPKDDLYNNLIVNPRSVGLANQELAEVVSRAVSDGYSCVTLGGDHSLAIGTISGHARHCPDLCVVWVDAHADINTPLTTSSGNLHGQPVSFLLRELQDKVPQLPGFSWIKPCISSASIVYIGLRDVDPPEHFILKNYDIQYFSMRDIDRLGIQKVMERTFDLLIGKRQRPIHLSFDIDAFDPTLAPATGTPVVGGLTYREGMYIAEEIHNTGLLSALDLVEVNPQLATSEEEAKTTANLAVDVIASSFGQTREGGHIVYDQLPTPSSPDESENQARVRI
Kind of assay: in vitro enzyme assay to detect the production of urea directly proportional to the activity of Arginase II. Note: in the data most compounds retested in dose-response had high values. It is filed as functional. The note with it: 33.3 µM.

For assay [6], the target named is T3, Proteasome subunit beta (Trypanosoma cruzi) (UniProt O96673).
T3 sequence (whole entry): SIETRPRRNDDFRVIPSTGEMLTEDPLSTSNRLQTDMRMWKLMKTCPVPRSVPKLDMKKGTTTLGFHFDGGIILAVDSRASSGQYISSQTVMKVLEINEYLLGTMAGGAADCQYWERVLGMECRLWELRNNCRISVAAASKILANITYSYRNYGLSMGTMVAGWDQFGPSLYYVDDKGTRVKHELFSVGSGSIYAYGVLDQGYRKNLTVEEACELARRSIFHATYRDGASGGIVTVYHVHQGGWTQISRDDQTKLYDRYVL
Kind of assay: Trypanosoma cruzi proteasome chymotrypsin-like activity (TcProtChymo) assay. Note: in the data most compounds retested in dose-response had high values. It counts as functional. The note with it: 9.37 µM.

The next assay is filed under the species Homo sapiens. In words: To identify inhibition of the IFN signalling (Jak-Stat) pathway via expression of an eGFP reporter gene under the control of an IFN-stimulated response element (ISRE) containing MxA promoter. It counts as functional. The note with it: 30 µM.
Assay [7] deals with T4, Tyrosyl-tRNA synthetase, putative (Trypanosoma cruzi (strain CL Brener)) (UniProt Q4DSP6).
T4 sequence (whole entry): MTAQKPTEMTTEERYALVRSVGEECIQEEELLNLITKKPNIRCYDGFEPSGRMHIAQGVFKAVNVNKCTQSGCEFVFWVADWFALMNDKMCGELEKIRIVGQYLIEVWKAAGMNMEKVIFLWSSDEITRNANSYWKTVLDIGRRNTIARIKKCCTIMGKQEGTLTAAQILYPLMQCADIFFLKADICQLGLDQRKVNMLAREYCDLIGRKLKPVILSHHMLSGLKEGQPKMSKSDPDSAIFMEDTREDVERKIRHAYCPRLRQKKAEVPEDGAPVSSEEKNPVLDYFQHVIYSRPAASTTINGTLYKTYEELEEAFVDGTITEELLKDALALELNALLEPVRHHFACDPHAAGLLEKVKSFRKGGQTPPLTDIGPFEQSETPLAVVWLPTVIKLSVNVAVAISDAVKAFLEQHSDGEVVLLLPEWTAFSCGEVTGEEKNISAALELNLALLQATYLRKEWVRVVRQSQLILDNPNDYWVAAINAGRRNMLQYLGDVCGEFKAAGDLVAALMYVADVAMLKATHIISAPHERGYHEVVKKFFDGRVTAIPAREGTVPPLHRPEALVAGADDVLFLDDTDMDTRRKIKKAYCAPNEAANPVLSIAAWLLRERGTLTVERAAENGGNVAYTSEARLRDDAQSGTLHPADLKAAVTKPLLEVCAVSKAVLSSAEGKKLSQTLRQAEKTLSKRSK
Kind of assay: Trypanosoma cruzi tyrosyl tRNA synthetase (TcYRS) _High Tyrosine SOP. Note: in the data most compounds retested in dose-response had high values. It is filed as functional. Particulars: 30 µM.

Assay [8] has as its target T4, Tyrosyl-tRNA synthetase, putative (Trypanosoma cruzi (strain CL Brener)). In words: Trypanosoma cruzi tyrosyl tRNA synthetase (TcYRS) SOP. It is filed as functional. Particulars: 30 µM.
Assay [9] deals with Chromo domain-containing protein 1 (Saccharomyces cerevisiae (strain ATCC 204508 / S288c) (Baker's yeast)) (UniProt P32657). In words: ScCHD-1 Enzyme Inhibition Assay. Note: in the data most compounds retested in dose-response had high values. It is filed as functional. Particulars: 30 µM.
Chain of Chromo domain-containing protein 1 (Saccharomyces cerevisiae (strain ATCC 204508 / S288c) (Baker's yeast)) (P32657 whole entry, the tested form may be a part): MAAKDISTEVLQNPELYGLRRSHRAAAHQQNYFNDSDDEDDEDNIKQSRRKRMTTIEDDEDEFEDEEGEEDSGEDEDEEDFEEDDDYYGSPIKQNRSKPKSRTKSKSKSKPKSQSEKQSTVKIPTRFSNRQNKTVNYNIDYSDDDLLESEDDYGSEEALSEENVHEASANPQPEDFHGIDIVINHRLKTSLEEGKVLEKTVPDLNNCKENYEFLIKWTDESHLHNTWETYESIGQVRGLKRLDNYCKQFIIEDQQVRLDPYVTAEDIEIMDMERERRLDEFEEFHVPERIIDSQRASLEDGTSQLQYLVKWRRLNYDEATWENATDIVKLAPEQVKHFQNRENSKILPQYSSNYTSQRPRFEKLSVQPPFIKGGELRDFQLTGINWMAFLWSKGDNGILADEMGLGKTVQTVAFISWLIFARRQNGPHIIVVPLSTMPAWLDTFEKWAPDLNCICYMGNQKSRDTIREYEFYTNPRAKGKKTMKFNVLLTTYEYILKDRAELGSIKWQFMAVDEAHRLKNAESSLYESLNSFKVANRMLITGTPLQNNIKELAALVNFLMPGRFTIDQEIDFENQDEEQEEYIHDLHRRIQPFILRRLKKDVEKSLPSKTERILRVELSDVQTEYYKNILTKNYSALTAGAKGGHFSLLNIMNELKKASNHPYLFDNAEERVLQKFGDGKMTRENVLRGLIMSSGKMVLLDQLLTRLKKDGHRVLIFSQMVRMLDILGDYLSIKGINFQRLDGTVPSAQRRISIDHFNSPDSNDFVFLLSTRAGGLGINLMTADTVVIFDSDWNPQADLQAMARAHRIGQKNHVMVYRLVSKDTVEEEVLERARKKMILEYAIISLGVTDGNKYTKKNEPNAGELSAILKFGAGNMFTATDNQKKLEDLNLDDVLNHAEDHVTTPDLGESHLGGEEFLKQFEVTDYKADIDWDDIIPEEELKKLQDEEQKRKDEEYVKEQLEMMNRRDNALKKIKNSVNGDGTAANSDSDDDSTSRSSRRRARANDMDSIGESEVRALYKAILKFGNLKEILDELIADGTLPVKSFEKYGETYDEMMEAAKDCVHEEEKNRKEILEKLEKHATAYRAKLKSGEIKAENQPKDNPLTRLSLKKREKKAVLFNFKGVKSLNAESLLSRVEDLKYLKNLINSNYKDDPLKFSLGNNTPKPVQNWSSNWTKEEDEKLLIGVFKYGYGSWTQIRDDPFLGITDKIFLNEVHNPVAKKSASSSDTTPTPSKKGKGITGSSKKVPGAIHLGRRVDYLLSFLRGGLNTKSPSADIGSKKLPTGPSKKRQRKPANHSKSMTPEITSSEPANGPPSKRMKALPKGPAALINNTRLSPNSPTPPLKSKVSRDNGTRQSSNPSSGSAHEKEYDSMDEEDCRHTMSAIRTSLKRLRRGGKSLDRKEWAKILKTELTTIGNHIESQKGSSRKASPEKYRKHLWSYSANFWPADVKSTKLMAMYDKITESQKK

For some of these results: Potency and affinity values are given separately.

Chain of Protein translocase subunit SecA (Escherichia coli (strain K12)) (P10408 whole entry): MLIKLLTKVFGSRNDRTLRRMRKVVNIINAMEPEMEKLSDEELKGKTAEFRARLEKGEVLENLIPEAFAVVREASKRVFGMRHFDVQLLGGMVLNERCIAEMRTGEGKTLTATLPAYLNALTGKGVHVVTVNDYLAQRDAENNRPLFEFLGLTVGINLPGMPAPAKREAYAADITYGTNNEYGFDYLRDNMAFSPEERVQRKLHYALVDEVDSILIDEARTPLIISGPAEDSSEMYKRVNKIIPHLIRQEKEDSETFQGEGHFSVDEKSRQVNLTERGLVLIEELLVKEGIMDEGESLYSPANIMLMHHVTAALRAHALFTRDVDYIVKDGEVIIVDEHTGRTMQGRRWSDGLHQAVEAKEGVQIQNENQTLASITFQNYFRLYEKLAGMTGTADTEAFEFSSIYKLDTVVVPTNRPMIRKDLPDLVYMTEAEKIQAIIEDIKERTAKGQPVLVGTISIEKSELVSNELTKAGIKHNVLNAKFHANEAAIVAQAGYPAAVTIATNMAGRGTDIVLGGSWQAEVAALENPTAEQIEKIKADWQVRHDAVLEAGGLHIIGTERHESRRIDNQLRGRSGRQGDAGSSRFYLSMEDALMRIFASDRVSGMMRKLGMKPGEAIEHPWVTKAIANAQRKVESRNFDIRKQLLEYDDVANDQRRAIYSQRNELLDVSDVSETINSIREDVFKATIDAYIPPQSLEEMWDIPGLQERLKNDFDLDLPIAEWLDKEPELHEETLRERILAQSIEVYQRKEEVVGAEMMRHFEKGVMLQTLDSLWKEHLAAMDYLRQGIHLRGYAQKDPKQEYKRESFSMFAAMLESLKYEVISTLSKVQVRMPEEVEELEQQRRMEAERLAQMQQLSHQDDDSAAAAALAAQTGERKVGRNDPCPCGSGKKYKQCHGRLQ
Chain of Sialic acid-binding Ig-like lectin 9 (Homo sapiens) (Q9Y336 whole entry): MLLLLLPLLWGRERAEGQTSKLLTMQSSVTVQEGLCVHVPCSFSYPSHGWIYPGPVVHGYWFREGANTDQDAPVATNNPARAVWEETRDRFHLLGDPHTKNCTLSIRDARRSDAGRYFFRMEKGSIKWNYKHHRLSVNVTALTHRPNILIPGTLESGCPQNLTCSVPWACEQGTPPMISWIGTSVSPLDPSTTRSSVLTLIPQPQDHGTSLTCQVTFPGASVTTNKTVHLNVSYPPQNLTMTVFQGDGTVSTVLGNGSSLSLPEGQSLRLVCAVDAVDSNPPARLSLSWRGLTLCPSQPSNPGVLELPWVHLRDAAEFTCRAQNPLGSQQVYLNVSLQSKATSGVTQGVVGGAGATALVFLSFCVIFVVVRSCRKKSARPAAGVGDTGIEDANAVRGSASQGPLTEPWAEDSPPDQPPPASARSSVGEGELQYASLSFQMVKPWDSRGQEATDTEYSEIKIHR

For the compound `O=C(c1ccsc1)N1CC[C@H]2C[C@@H](c3nnc(C4CC4)o3)O[C@@H]2C1`, the Percent Effect was -1.93% in assay [1]; 7.79% in assay [2]; 1.35% in [3]; -4.04% in assay [4]; -1.08% with Trypanosoma cruzi; 12.3% in assay [5]. Further, the Percent Effect is 19.5% in assay [6]; -4.29% in the assay filed under Homo sapiens; 2.12% in assay [7]; 11.5% in assay [8]; -7.52% in assay [9].

Regarding `Cc1ncsc1C(=O)NCCn1nc2ccccn2c1=O`, the Percent Effect in [1] is -2.94%; in assay [2], 13.5%; in assay [3] it was 0.246%; in [4] it was -6.32%; with Trypanosoma cruzi, -3.44%; in assay [5], 2.03%. Also, the Percent Effect in assay [6] was 2.51%; in the assay listed under Homo sapiens, 13.6%; in assay [7] it was 8.91%; in [8], 15.8%; in assay [9] it was -7.12%.

On to `CC1CCc2nc(O)c(C(=O)NCCN(C)C)cc2C1` (stereo unspecified), for which the Percent Effect is -6.34% in assay [1]; 4% in assay [2]; -0.0231% in [3]; 6.09% in [4]; 1.38% in the assay on Trypanosoma cruzi; -6.51% in assay [5]. The Percent Effect in assay [6] is 14.8%; in the assay listed under Homo sapiens it was -2.83%; in assay [7], 1.06%; in assay [8] it was 2.56%; in assay [9], -5.39%.

As for `CC(C)c1nc(CN(C)C2CCN(CC(F)(F)F)C2)no1` (stereo unspecified), the Percent Effect is -5.29% in assay [1]; 5.48% in [2]; -3.78% in [3]; -4.08% in assay [4]; -0.588% in the assay on Trypanosoma cruzi; 2.73% in assay [5]. Besides, the Percent Effect was 6.57% in assay [6]; -2.57% in the assay listed under Homo sapiens; 4.3% in [7]; 10% in [8]; -1.35% in assay [9].

Turning to `Cc1nc(C)n(CC2CCCN2CCCc2ccccc2)n1` (stereo unspecified), the Percent Effect in assay [1] is -1.6%; in [2], -11%; in assay [3], -0.4%; in assay [4], 3.43%; in the assay on Trypanosoma cruzi, 1.96%; in assay [5], 1.82%. In addition, the Percent Effect is 7.1% in [6]; -8.87% in the assay listed under Homo sapiens; 8.6% in assay [7]; 5% in assay [8]; -1.02% in [9].

Consider `COc1cc(C(=O)NS(=O)(=O)c2cccc(C#N)c2)ccc1C`, for which the Percent Effect in assay [1] is -1.35%; in assay [2], -10.8%; in assay [3], -1.79%; in assay [4] it was 1.78%; with Trypanosoma cruzi, 7.15%; in assay [5] it was -0.554%. Besides, the Percent Effect is 2.33% in [6]; 10.3% in the assay filed under Homo sapiens; -5.94% in [7]; -1.22% in [8]; -2.42% in assay [9].

In the case of `COc1cc(CNC(=O)Nc2cc(C(F)(F)F)c[nH]c2=O)ccn1`, the Percent Effect in [1] is -3.54%; in assay [2], 13.2%; in assay [3], 2.48%; in assay [4] it was 10.4%; with Trypanosoma cruzi, 1.13%; in assay [5] it was -3.06%. Further, the Percent Effect is 12.7% in assay [6]; 7.49% in the assay listed under Homo sapiens; 0.49% in assay [7]; 12.2% in assay [8]; -11.3% in assay [9].

For the compound `CCC(=O)N1CCc2[nH]cnc2C12CCN(C(=O)c1snnc1C)CC2`, the Percent Effect was -0.279% in assay [1]; 5.33% in [2]; -6.44% in assay [3]; 8.1% in [4]; 0.876% in the assay on Trypanosoma cruzi; 10.9% in [5]. The Percent Effect in assay [6] is 13.8%; in the assay filed under Homo sapiens, 23.3%; in assay [7], 0.546%; in [8] it was 13.6%; in [9], -1.51%.

For `Cc1cc(C)cc(NS(=O)(=O)c2cc3c(c(C(=O)O)c2)OCCO3)c1`, the Percent Effect is -4.74% in assay [1]; 6.33% in assay [2]; -7.57% in assay [3]; 3.67% in assay [4]; 0.308% in the assay on Trypanosoma cruzi; -5.38% in assay [5]. The Percent Effect in assay [6] is 15.4%; in the assay filed under Homo sapiens, 2.08%; in assay [7], -10.4%; in [8] it was -5.06%; in [9], -26.1%.

Consider `C=C(C)CN(Cc1cccc(O)c1)C1CCC(O)CC1` (stereo unspecified), for which the Percent Effect is -4.6% in assay [1]; 5.41% in assay [2]; -0.588% in assay [3]; 6.05% in assay [4]; -2.64% in the assay on Trypanosoma cruzi; -0.248% in [5]. Further, the Percent Effect is 6.44% in [6]; -11.6% in the assay filed under Homo sapiens; 2.15% in [7]; 6.17% in assay [8]; -4.17% in assay [9].

As for `O=C(NCC1CC1)C1CN(C(=O)c2cccnc2)CC12CCOCC2` (stereo unspecified), the Percent Effect in assay [1] was -0.919%; in assay [2], 13%; in assay [3], 2.21%; in [4], 6.47%; in the assay on Trypanosoma cruzi, -0.296%; in assay [5] it was -0.645%. In addition, the Percent Effect was 13.6% in assay [6]; 18.6% in the assay filed under Homo sapiens; 5.29% in assay [7]; 14.1% in assay [8]; -4.19% in [9].
